The record followed here is PubChem BioAssay AID1508600 (Functional Genomics Laboratory (NCATS/FGL), 2020).

Out of some 53,000 sequences screened, about 3,700 (7%) were called active.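 How the source made its calls: active means gene knockdowns whose robust z-score for IL-1 alpha signal is at least 2 or at most -2, so actives lie on both sides; inactive means the rest.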 Many of the other results were omitted from the sample, so actives are more common in it than they were.

The nature of this assay: Components of the Cytosolic LPS Sensing Pathway: Gene Identification via Genome-wide siRNA Screen.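 Further: robust z of the log signal after scaling to non-targeting control siRNA wells of the plate.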 Conditions: RAW264.7 macrophages, IL-1a HTRF, actives lie on both sides, screened at 100 nM (by protocol), cells primed 5 h with Pam3CSK4 first. The gist of the method: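 RAW264.7; siRNA 100 nM final, RNAiMAX, 48h 37 degrees C; Pam3CSK4 5 h; LipidA + TransIT-TKO 24 h; IL-1a HTRF; CellTiter-Glo viability; robust z vs negative-control median.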
Background: TR-FRET usually uses a lanthanide donor and a delayed reading to cut background.
As for GGGAUAACCAGUGAAUUUATT against Pcdhb15, the z-score was 2.23 (active).
Then GGUUUGCUACACUUCAGAATT against Xpr1, with 0.101 (inactive).
Regarding GGCACACAAUUUUCACUGATT against Pcdhb9, the z-score was 0.315 (inactive).
Then GGUCGUCGUGAGAUCUUAUTT against Prlhr, with -0.342 (inactive); and GUGGACAUCCUCUCUGUCATT against Tmem54, with -2.23 (active).
Take GGGAGGAUACCUUCUAUGUTT against Atf6b: the z-score was -0.43 (inactive).
Then CGCAAGAUACCAACACUUATT against Flad1, with -0.487 (inactive).
For GGUCAAAACAAAAGGAGGGTT against Ncf4, the z-score is 0.498 (inactive).
As to CCAGGUGUAACAAAAAAGATT against Dtl, the z-score was 1.09 (inactive).
For CGCGGUGUUCGACAUCUUGTT against Noc4l, the z-score is 2.12 (active).
As for GGGACAUGAGCCAUUCAUCTT against Lcor, the z-score was 0.749 (inactive).
With GCCGUUUACGUUUAUUGUUTT against Cux2, the z-score was -0.0356 (inactive).
On to GCCCAUCACAAAUAAACAATT against B230340J04Rik, for which the z-score is -1.17 (inactive).
Regarding GGAAGAGAGCGAUUAAAUUTT against Rsrc2, the z-score was 0.839 (inactive).
Then CCUGUGAAAGAUGCUUAUATT against Capn7, with -1.65 (inactive).
Then GGCCGUGUUAUCCAGAUUGTT against Prkcd, with 1.43 (inactive).
With GGGACAGAGCCGAAAGAGUTT against Mrpl33, the z-score is -1.39 (inactive).
Consider GGAGCAUUGCCUUUUAAAGTT against Psph, for which the z-score is -0.474 (inactive).
In the case of GCUGAGUCCAUGUCUGUUGTT against Coro2a, the z-score was -0.119 (inactive).
Then GGCAGCAUUAAAACUUAAGTT against Chtop, with 2.71 (active); and GGUUAAAAUGUUGAUUGCUTT against Ndrg4, with -0.654 (inactive); and GGUGAGUGAUCUUCAGAACTT against Snx13, with 0.311 (inactive).
Turning to GGAGGUAUUAUCUGAAUUGTT against Utp14a, the z-score is 1.17 (inactive).
Then GGUUUUCUUAAAAUAGGAGTT against Tat, with -0.205 (inactive); and GUCAUGAGAUUGAAUACAATT against Olfr569, with -0.0298 (inactive).
Then GGACAACGGAUUUUAGGAGTT against Barhl2, with 0.44 (inactive).
Then CCAUAUGAUAAGCAUAAGCTT against Zfp449, with 0.149 (inactive).
Regarding GCUCUACUGCUUCCUUGUUTT against Olfr229, the z-score was -0.338 (inactive).
Then GGUUCUGGACUUCAUCCUCTT against Ocstamp, with 1.42 (inactive); and “GGGUAUUGCUGGACAACGUTT against Col1a1”, with 3.85 (active).
Then GGUGAAUACUUCAGAUACATT against Sult2b1, with -0.362 (inactive).
In the case of GGACACAACUCAUUUUCAGTT against Prg3, the z-score is -1.61 (inactive).
As for GCAUGUGUCAAGAUGUCUGTT against Tec, the z-score was 1.36 (inactive).
Then GGAAGAGAAGAAGGAACUUTT against Ada, with -1.51 (inactive); and GCACUUGUGACUAUAAAGUTT against Celf2, with 0.262 (inactive); and GCGAUAUCUCAACUUCCCGTT against Fchsd1, with 0.541 (inactive).
For GGCACCAUCUAUUAUUUUCTT against Psmc3, the z-score is -2.45 (active).
Then CGACCAGAGUGGAUACCUGTT against Ocm, with 1.98 (inactive).
Turning to AAGAAUACUCAGAUCAGUUTT against Magee2, the z-score is 0.111 (inactive).
As to GACUGAACAGAUCUACUCUTT against Klra7, the z-score was -0.413 (inactive).
Consider CCCGGACCUUGAAUAAGCATT against Piwil4, for which the z-score was -1.06 (inactive).
Then GCUUACAGCACAACAACAUTT against Ubap1, with -0.00967 (inactive); and “GGAGCCAGAACCUGAAAUUTT against Ankrd1”, with 2.86 (active); and GGUGAAAGGAGUCAGUCUATT against Agtrap, with -0.013 (inactive).
Regarding GCAUCUCUUACUAAGAUUATT against Anxa4, the z-score was -0.433 (inactive).
Then GGAACUUUUGGCCAGCAAGTT against Opa1, with 1.59 (inactive); and GGAAAUCCUGAAGUUUCCUTT against Grk5, with 4.41 (active); and GGCCAGGAGAAGAUUGAACTT against Ccdc42, with 0.00447 (inactive).
GCACGUAUGCUCUUUCUCATT against Pigw: the z-score is -2.52 (active).
In the case of CGGAUCCUACGGAAUUACGTT against Fpgs, the z-score was 0.99 (inactive).
Then CCUUGGGACAAGCAUAUAUTT against Psg25, with 0.901 (inactive); and GCUUGACCCUACACUACAGTT against Olfr1121, with 2.47 (active).
Consider GGAAUACCACAUGCUUUUGTT against Ldah, for which the z-score is -0.288 (inactive).
GGUUUAUACUCAUAACCUGTT against Kifbp: the z-score was 2.03 (active).
As to CCUCACAAAUAUACAGUUCTT against Pira2, the z-score was 0.519 (inactive).
As to GGACCUGUGUGUUCUUUGATT against Amhr2, the z-score is -0.505 (inactive).
Then CCAUUUGAUGACAGUAAUATT against Olfr178, with 1.03 (inactive); and GGAGACAUGGCAUCCAAAUTT against Cnr1, with 3.14 (active); and GGAACUAGUCUGGUGAACUTT against Apoa2, with -1.35 (inactive).
Then GGACCCAAUAAAACUUCCGTT against Ttc36, with 1.13 (inactive).
Then CGAAUACCUGAAGUGCAAATT against Art3, with 0.454 (inactive).
As to CGGCUUUGAAGUGGUGUAUTT against Smad9, the z-score was 1.66 (inactive).
For GGAAGAGGAAGAAAAAAAGTT against Iqcf4, the z-score is -0.411 (inactive).
Then GGGAGCUGAACACAAACACTT against Trav3-3, with 0.191 (inactive); and GGAUGAAGAACCACUCAAATT against Ankzf1, with -1.06 (inactive).
As for GGCAUUUUUCUUAGUGAUCTT against Olfr1277, the z-score was -2.04 (active).
Then CCUACAAGAACGAAGAUUUTT against Pla2g4d, with -1.67 (inactive); and GGAAGAAUCUGAUUCGUAATT against Snapc5, with -1.28 (inactive); and GCAGCUAAGAAGACCACUATT against Zfp185, with 2.15 (active).
Regarding GGCUCAAUUUGGAAAGGACTT against Anxa8, the z-score is -0.586 (inactive).
Regarding GGCUCGACUUGGAGAAAAGTT against Atg13, the z-score was 0.0439 (inactive).
Then GGUACACCAAGGCUUGCUATT against Coq8b, with -0.343 (inactive); and GGUAACUUCAUGUGCAGCATT against Ldlrad3, with -1.71 (inactive).
Then GGGAGAGAGAAAAAGAAAATT against Park7, with 0.94 (inactive).
Then GGAAGGACAAUCAGUUCCUTT against Thsd7b, with 0.999 (inactive); and GGCUUACUUGAAGCAUUUATT against Plcb4, with 2.13 (active).
CCGCGUGUGCUCCUUUUUGTT against Zcchc3: the z-score was -0.627 (inactive).
In the case of CGGCGGUGUGUUGUUUUAGTT against Hmces, the z-score is 0.36 (inactive).
For the sequence GGCGGAUCUCUUGAGUGUUTT against Glyctk, the z-score is 0.213 (inactive).
Then CCUAGGGCUUUAGCUCUGATT against Msc, with -0.75 (inactive).
Then GGGAAAAGCAAACACUAAUTT against C1d, with -1.84 (inactive).
Then GGAAAAACUACCAAGAGGATT against Pigp, with 2.32 (active).
On to GGUUUUGGGUCUAUGCUUCTT against Sde2, for which the z-score is 0.311 (inactive).
Then GGUUUUUGAGUUUCUGAUUTT against Vps8, with 1.28 (inactive); and CCGCACAUGCUCUCAAAUATT against Polr3d, with -1.25 (inactive).
Then GGUCUCUGUCUCCAAGAAATT against Fam53c, with -1.69 (inactive); and GCUCUACCUCAGAUAAAGGTT against Banf2, with -2.45 (active).
Regarding GGAUGUAAAGAGGAAUCUCTT against Abca16, the z-score was -0.748 (inactive).
For the sequence GCUUGCCUGACCUGAAACATT against Apool, the z-score was -2.38 (active).
In the case of GGAGAACAAAGUAUUGGUGTT against Cacna1f, the z-score was 0.388 (inactive).
Then GGUGAACGAUGUCAAUAAGTT against Pdxk, with -0.318 (inactive); and GCAGUAGAUCCUGAUUUUGTT against Cdh12, with -0.382 (inactive).
Then “GCCUAUCAGUAUCAUAGUUTT against Dnajc10”, with 0.905 (inactive); and GGUUCUUGGAUAAAUCAAGTT against Mrpl40, with 2.41 (active); and GGCAGAGAUGGUGUUGAUGTT against Col1a2, with -0.342 (inactive).
Then GGGAGCAAAAGCUUUACUUTT against Prl3c1, with 2.25 (active); and UCCCUAACGGCCCUUUUUATT against H4c14, with -0.729 (inactive).
Consider CCCAAAUACUCCAAUUAUATT against Fzd3, for which the z-score is 0.289 (inactive).
Then GGCAUUCAGAGCUGAUUCATT against Mia3, with 0.93 (inactive); and CCGCUGUUUUCAACUGUGCTT against Asb10, with -0.773 (inactive).
Then GCCGGUUGGAACAAAAGGCTT against E130018O15Rik, with 0.993 (inactive); and GGUUCAAAAGUCGAGCGAATT against Nudt9, with -0.137 (inactive).
Turning to GGGUUUGAGUGCUGUGAAGTT against Ap4s1, the z-score is -2.66 (active).
For GCUAUAAGGCUUAAUAGGGTT against Dleu7, the z-score was 1.97 (inactive).
With GCUAUAUAAAGGCUGAGUATT against Emilin3, the z-score is -0.128 (inactive).
Then CCAACUCGUGAUUCUAGACTT against Tmed10, with 1.27 (inactive).
Then CCACAAGUUCCACACUCCATT against Olfr1163, with 0.42 (inactive); and GGACCUAGUGCGUUCCAAATT against H1f7, with 2.92 (active).
